Screening results (PubChem BioAssay)
This is a sample that favours compounds with a hit; in the whole collection about 9.5% have one here.
Tau FP inhib – qHTS for Inhibitors of Tau Fibril Formation, Fluorescence Polarization. 280,000 compounds, 0.39% hits. Potency, µM (doses to about 57.7 µM), for inactives: at the highest dose activity, negative = inhibition, actives largely listed as inhibitors. K18 P301L tau heparin fibrillization, Alexa594 FP, 6 h. Microtubule-associated protein tau (Homo sapiens), P10636; note: nearly all actives have a fitted effect of over 55% in size
Target sequence (P10636 561-689 P618L limits assumed): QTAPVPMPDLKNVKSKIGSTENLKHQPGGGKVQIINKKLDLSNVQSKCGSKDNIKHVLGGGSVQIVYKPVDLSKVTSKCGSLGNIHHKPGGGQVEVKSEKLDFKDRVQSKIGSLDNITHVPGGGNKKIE
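Steps: dispense K18 P301L tau (15 uM plus 0.24 uM Alexa 594 tracer, final) in pH 7 sodium acetate; add compound; add heparin (20 uM final); incubate 6 hr, 37 C; add ThT (30 uM final); after 1 hr ambient, read FP.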
Tau fluor counter – Counterscreen qHTS for Inhibitors of Tau Fibril Formation, Fluorescence Polarization. AID 1463, 2008. tau K18 P301L Alexa594 fluorescence, heparin fibrillization. Potency, µM (highest dose often 57.7 µM), for inactives: top-dose activity change, negative = decrease. 280,000 compounds, 0.93% hits; note: nearly all actives have a fitted effect of over 55% in size
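Human tau K18 P301L (15 uM unlabeled, 0.24 uM Alexa 594-labeled) in 100 mM sodium acetate pH 7 with 20 uM heparin, 6 hr at 37 C. ThT 30 uM added, 1 hr ambient; Alexa 594 FP and total fluorescence read at 555/632 nm.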
Tau ThT inhib – qHTS for Inhibitors of Tau Fibril Formation, Thioflavin T Binding; recombinant tau K18 P301L (four-repeat tau fragment), heparin-induced fibrillization, ThT fluorescence; AID 1460, 2008; 270,000 compounds, 2.1% hits; Potency, µM (top dose mostly 57.4 µM), for the others: at the highest dose activity, negative = inhibition, hits mostly inhibitors; note: nearly all actives have a fitted effect of over 55% in size
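Recombinant human tau K18 fragment […] carrying P301L, 15 uM unlabeled plus 0.24 uM Alexa 594-labeled, was fibrillized with 20 uM heparin in 100 mM sodium acetate pH 7 for 6 hr at 37 C; 30 uM ThT fluorescence read after 1 hr.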
ALDH1A1 inh – qHTS Assay for Inhibitors of Aldehyde Dehydrogenase 1 (ALDH1A1); Purified ALDH1A1, NADH fluorescence, propionaldehyde substrate; 220,000 compounds, 7.3% hits; Potency, µM (series often up to 75.3 µM), for inactives: at the top dose activity, negative = inhibition, usual class: inhibitors; Aldehyde dehydrogenase 1A1 (Homo sapiens), P00352; AID 1030, 2008; active = well fitted inhibition curve with a large enough effect, not every such curve was filed as active; inconclusive = small, poorly fitted or top-dose-only effect, or another doubt; inactive = no such curve, though single readings can be large or run the other way;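 note: plate controls were no enzyme wells and a reference inhibitor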
NPSR antag – qHTS Assay for Antagonists of the Neuropeptide S Receptor: cAMP Signal Transduction | Q6W5P4 | CHO-NPSR cells, cAMP TR-FRET, antagonist mode | Potency, µM (titrated, usually from 38.3 µM), without a hit: at the top dose activity change, negative = inhibition, hits mostly inhibitors | 220,000 compounds, 1% hits; note: nearly all actives have a fitted effect of over 50% in size
Target sequence (Q6W5P4 whole entry, looked up): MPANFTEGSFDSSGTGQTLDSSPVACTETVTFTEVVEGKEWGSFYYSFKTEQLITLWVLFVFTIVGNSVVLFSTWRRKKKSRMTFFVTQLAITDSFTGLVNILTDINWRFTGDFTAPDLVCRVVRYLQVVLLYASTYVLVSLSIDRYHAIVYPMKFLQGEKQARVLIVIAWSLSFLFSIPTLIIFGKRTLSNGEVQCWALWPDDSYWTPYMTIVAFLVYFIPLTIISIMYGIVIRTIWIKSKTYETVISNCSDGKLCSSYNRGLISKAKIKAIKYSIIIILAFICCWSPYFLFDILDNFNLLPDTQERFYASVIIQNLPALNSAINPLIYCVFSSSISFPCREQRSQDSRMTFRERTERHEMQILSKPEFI
HPGD inh – qHTS Assay for Inhibitors of HPGD (15-Hydroxyprostaglandin Dehydrogenase); 150,000 compounds, 4.3% hits; Potency, µM, without a hit: at the highest dose activity change, negative = inhibition, usual class: inhibitors; AID 894, 2007; purified HPGD, NADH fluorescence kinetic, PGE2 substrate; 15-hydroxyprostaglandin dehydrogenase [NAD(+)] (Homo sapiens), P15428; active = well fitted inhibition curve with a large enough effect, not every such curve was filed as active; inconclusive = small, poorly fitted or top-dose-only effect, or another doubt; inactive = no such curve, though single readings can be large or run the other way
Target sequence (P15428 whole entry, looked up): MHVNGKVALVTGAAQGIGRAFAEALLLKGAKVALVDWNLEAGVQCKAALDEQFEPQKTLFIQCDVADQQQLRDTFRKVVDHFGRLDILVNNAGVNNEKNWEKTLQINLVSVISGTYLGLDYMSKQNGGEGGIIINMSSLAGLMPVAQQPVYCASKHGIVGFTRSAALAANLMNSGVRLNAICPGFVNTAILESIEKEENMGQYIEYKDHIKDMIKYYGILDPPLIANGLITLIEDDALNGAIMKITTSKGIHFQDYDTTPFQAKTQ
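NADH formation kinetics: reaction with 30 uM PGE2 and 1 mM NAD+ (final), 20 nM enzyme, Tris-HCl pH 8 with Tween 20, after 15 min compound preincubation at room temperature. Fluorescence change, last versus first of five reads.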
The depositor's hits bear a star; ? = inconclusive; nt = no result given; [ ] = another dose, or the depositor's remark. Unless noted, calls come from the whole dose curve; as a rule, active = well fitted curve in the direction sought with a large enough effect; inconclusive = small, poorly fitted or top-dose-only effect, or another doubt; inactive = no such curve, though single readings can be large; an effect the other way counts as inactive or inconclusive. Unless noted, % is set by controls: 0 for no effect and ±100 for the full control effect; potency is the fitted concentration of half-maximal effect.

SMILES	Tau FP inhib	Tau fluor counter	Tau ThT inhib	ALDH1A1 inh	NPSR antag	HPGD inh
CN(CC(=O)NCc1ccc(Cl)cc1)S(=O)(=O)c1ccc2[nH]c3c(c2c1)CCCC3	14.3%	?	7.2%	nt	nt	nt
Cc1cc(C)n(C(=O)CCNC(=O)c2ccccc2Br)n1	1.8%	-4.5%	-9.9%	-1.2%	-5.6%[46.1 µM]	7.94µM*
COc1ccc(CNC2=CC(=O)CC(C)(C)C2)cc1	4.1%	-4.3%	-6.0%	-5.7%	3.5%[46.1 µM]	-4.0%
COc1ccc(Nc2oc(COc3ccc(OC)cc3)nc2C#N)cc1	3.6%	28.2µM*[quencher]	?	-1.6%	-15.4%[46.1 µM]	?
COc1ccc(C)cc1NC(=O)C(OC(=O)CNC(=O)c1cc(C)cc(C)c1)c1ccccc1 (stereo unspecified)	-2.5%	-19.0%	-13.3%	?	-0.1%	-3.1%
C=C1C(=O)O[C@@H]2[C@@H]1CC/C(C)=C\CC[C@@]1(C)O[C@H]21	nt	nt	nt	10µM*	nt	-1.3%
O=C(/C=C\Nc1ccc2c(c1)OCO2)c1cccs1	-5.8%	?	2µM*	-15.2%	42.8%	nt
N#C/C(=C/c1ccc([N+](=O)[O-])cc1)C(N)=O	-5.3%	-11.5%	?	?	9.0%	nt
O=C(C1=C[C@@H](c2ccc(C(F)(F)F)cc2)C[C@@H](OCc2ccc(CO)cc2)O1)N1CCN(Cc2ccc3c(c2)OCO3)CC1	-1.4%	-23.6%	?	12.6µM*	?	nt
Cc1ccc2c(c1)c1c3n2CC(=C2C(=O)OC(C)(C)OC2=O)NC3CCC1 (stereo unspecified)	-1.4%	-22.0%	?	10µM*	-18.0%[46.1 µM]	-17.0%
Cc1ccccc1C(=O)c1cccn1CC(=O)N1CCCCCC1	-6.7%	-6.4%	-6.3%	3.98µM*	-16.5%[46.1 µM]	nt
Cc1cc(C)c(C#N)c(SCC(=O)c2cccs2)n1	-2.4%	-13.8%	?	?	-13.3%[46.1 µM]	15.8µM*
Oc1ccc(-c2nc(-c3ccccc3)c(-c3ccc(Br)cc3)[nH]2)cc1	?	8.91µM*[quencher]	28.2µM*	nt	nt	nt
COCCCNC(=O)c1c(NC(=O)c2cc(=O)c3ccccc3o2)sc2c1CCCC2	0.8%	-19.7%	?	nt	nt	nt
O=c1cc(-c2ccc(Cl)cc2)oc(=O)[nH]1	-0.6%	-2.1%	-6.4%	nt	-9.4%	nt
CC(=O)c1ccc(NC(=O)/C(Cl)=C/c2ccccc2)cc1	11.9%	7.5%	5.8%	-3.1%	-2.1%	nt
CCOC(=O)C1(CCOC)CCN(Cc2nc(C(C)C)cs2)CC1	5.6%	-2.2%	-3.6%	8.6%	2.9%	nt
CCc1nc2ccccc2c(=O)n1NC(=O)c1c(O)c2ccccc2n(CC)c1=O	-4.5%	-5.3%	-6.7%	-3.0%	-21.5%	nt
Cc1cc(C(C)(C)C)oc1C(=O)N(CC(=O)NC1CCCC1)Cc1ccccc1Cl	-0.9%	-15.4%	?	?	7.94µM*	-20.4%
CCn1c(SCC(=O)Nc2ccc(OC)cc2)nc2nc3c(cc2c1=O)COC(C)(C)C3	7.7%	-3.8%	-7.8%	2µM*	28.1%	nt
O=C(/C=C/c1ccccc1)Nc1nc2n(n1)C(c1ccc(F)cc1)C=C(c1ccccc1)N2 (stereo unspecified)	-5.3%	3.2%	0.4%	nt	nt	nt
Cc1ccccc1Nc1c(-c2ccc(O)cc2)nc2c(C)cccn12	7.9%	25.1µM*[quencher]	?	nt	nt	nt
N#C/C(=C\c1ccc([N+](=O)[O-])cc1)C(=O)Nc1ccccc1O	?	-28.4%	?	17.8µM*	-53.5%	-12.8%
O=C(Nc1ccccc1OC(F)F)c1cc2c(s1)CCC2	2.8%	-16.6%	-13.7%	?	-8.5%	-17.2%
CSc1ncnc2c1ncn2[C@@H]1O[C@@H](CO)[C@H](O)O[C@@H]1O	nt	nt	nt	7.9%[13.5 µM]	nt	-3.5%
SMILES	Tau FP inhib	Tau fluor counter	Tau ThT inhib	ALDH1A1 inh	NPSR antag	HPGD inh
O=S(=O)(NCCOCCNS(=O)(=O)c1ccccc1)c1ccccc1	-5.2%	-3.9%	4.5%	25.1µM*	-1.0%[46.1 µM]	-2.5%
Cc1ccc(OCCSc2nc3ccccc3n2CC(=O)N2CCOCC2)c(C)c1	-2.1%	-8.1%	?	nt	nt	nt
CCCS(=O)(=O)c1nc(S(=O)(=O)c2ccc(C)cc2)c(NCCCN2CCOCC2)s1	-4.5%	-6.1%	-6.9%	14.1µM*	-3.4%[46.1 µM]	-15.1%
Cn1ccnc1SCC(=O)c1ccc([N+](=O)[O-])cc1	0.5%	-17.8%	?	?	11.9%	nt
C=C(CO)C1Cc2c(ccc3c(=O)c4c(oc23)COc2cc(OC)c(OC)cc2-4)O1 (stereo unspecified)	1.6%	-27.0%	?	-10.8%	nt	-3.6%
CC1=NN(c2ccccc2)C(=O)/C1=C\c1cn(CCC#N)nc1-c1ccc(Cl)cc1	3.7%	?	?	-4.8%	-54.2%	-17.1%
COc1ccc(C2C(=O)N(C3CCC(C)CC3)CC(=O)N2C2CCCCC2)cc1OC (stereo unspecified)	-0.1%	-3.9%	1.4%	nt	nt	nt
Cc1cc([N+](=O)[O-])nn1CCCC(=O)N1CCN(c2ccc(F)cc2)CC1	-0.8%	-11.6%	?	?	4.7%	-4.6%
CCOC(=O)N1CCN(C(=O)CN(c2ccccc2F)S(=O)(=O)c2ccc(C)cc2)CC1	6.6%	0.2%	3.4%	nt	nt	nt
COc1cc(NC(=S)NCCc2ccc(S(N)(=O)=O)cc2)c(OC)cc1Cl	3.6%	-19.1%	-9.1%	11.2µM*	-18.1%	nt
O=C(CN1CCN(C(=O)c2ccco2)CC1)N1CCc2[nH]c3ccccc3c2C1	-14.2%	-21.1%	?	10µM*	5.1%	nt
Cc1ccccc1-c1ccc(=O)n(CC(=O)Nc2ccc(C(=O)N3CCCC3)cc2)n1	1.8%	-7.3%	-10.0%	?	-3.2%[46.1 µM]	14.1µM*
CCN(C(=O)Cn1cc(S(=O)(=O)Cc2ccccc2Cl)c2ccccc21)c1ccccc1	0.1%	-18.2%	-7.4%	nt	nt	nt
Cc1cccc(C(=O)N2CCc3cc(CNC(=O)COc4ccc(Cl)cc4)ccc32)c1	-3.5%	-11.9%	0.1%	nt	nt	nt
O=C(CSc1ncnc2ccccc12)c1cccs1	?	-19.8%	?	11.2µM*	5.4%	nt
Cc1ccc(C(=O)n2nc(-c3ccco3)nc2N)cc1	3.0%	-7.0%	?	?	1.0%[46.1 µM]	?
O=C(O)c1cccc(N2C(=O)/C(=C/c3ccc([N+](=O)[O-])cc3)C=C2c2ccccc2)c1	-9.4%	?	6.31µM*	25.1µM*	5.01µM*	nt
CCc1ccc(NC(=O)c2ccc(Cn3nc(N4CCN(c5ccccc5)CC4)ccc3=O)o2)cc1	-4.1%	-23.9%	?	nt	nt	nt
CCCCN(CC)CCCNC(=O)C1CCN(c2nc3ccc(CC)cc3s2)CC1	?	-24.6%	-16.3%	nt	nt	nt
CCOC(=O)c1cc2occc2n1CC(=O)N1CCCc2ccccc21	-12.2%	1.6%	-2.8%	8.91µM*	?	-16.0%
O=C(c1ccco1)N1CCCN(C(=O)c2ccco2)CC1	1.5%	5.7%	-0.3%	1.5%	1.2%[46.1 µM]	-5.5%
